Test results: PubChem BioAssay
Calls of active or inactive are those of the source.

Assays:
[1] = system: PRMT1 (protein arginine N-methyltransferase 1); test: PRMT1 binders on small-molecule microarrays, primary screen, biochemical, small-molecule microarray, 635 nm fluorescence (AID 1088); details: small-molecule microarray binding, higher = more signal;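 note: binding of Prmt1 protein to compounds spotted on small-molecule microarray slides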
[2] = yeast growth modulation, basal conditions, primary screen, YJM789 clinical isolate, OD600, 24 h (AID 1089);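 note: growth of clinical yeast isolate S. cerevisiae YJM 789 seeded 1000 cells per well; test concentration not given here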; details: S. cerevisiae YJM789 growth, higher = more signal, called active from +8 up or from −8 down
[3] = fission yeast growth modulation, primary screen, strain 972, OD600, 24 h, no modulator (AID 1090);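 note: basal condition with compound alone and no growth modifier present; test concentration not given here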; details: S. pombe 972 growth, higher = more signal, called active from +8 up or from −8 down
[4] = S. cerevisiae growth modulation with rapamycin, primary screen, strain BY4716, OD600, 96 h (AID 1091); details: higher = more signal, called active from +8 up or from −8 down; note: test concentration not given here
[5] = biological target: Torsin-1A-interacting protein 2 (Homo sapiens) (UniProt Q8NFQ8); test: LULL1 binders on small-molecule microarray, primary screen, cell lysate, human LULL1 lysate, 635/667 nm fluorescence (AID 1092); details: hLULL1 lysate binding, 635 nm fluorescence, higher = more signal;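 note: probe is lysate of COS7 cells overexpressing human LULL1; score merges per-feature 667 nm fluorescence with signal-to-noise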
Sequence of Torsin-1A-interacting protein 2 (Homo sapiens) (Q8NFQ8 whole entry, looked up): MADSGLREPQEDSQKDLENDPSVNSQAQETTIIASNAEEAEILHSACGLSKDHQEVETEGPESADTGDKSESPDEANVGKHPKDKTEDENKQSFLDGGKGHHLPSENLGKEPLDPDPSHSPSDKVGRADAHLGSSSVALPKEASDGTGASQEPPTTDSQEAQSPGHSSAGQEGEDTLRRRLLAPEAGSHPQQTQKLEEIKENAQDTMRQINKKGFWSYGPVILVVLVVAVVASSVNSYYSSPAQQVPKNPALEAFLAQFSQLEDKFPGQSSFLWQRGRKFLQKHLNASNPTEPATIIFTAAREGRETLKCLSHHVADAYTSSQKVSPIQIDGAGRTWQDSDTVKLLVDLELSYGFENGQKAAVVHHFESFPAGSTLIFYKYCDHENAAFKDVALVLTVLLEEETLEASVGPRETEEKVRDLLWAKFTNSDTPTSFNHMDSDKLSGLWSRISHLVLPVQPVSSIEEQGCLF

[6] = E. coli growth modulation, two-sided OD650, primary screen, E. coli filamentation project, strain DRC41, 24 h (AID 1093); details: OD650, 24 h, higher = more signal, called active from +8 up or from −8 down;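 note: MC1000 strain lacking acrAB efflux and sulA so SOS filamentation is blocked; test concentration not given here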
[7] = small-molecule microarray binders of probe aLefty2, primary screen, biochemical, biotinylated probe, 635/667 nm fluorescence (AID 1094); details: higher = more signal;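 note: score merges spot fluorescence near 667 nm with spot signal-to-noise ratio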
[8] = system: Noggin (protein binding on small-molecule microarray); test: Noggin binders on small-molecule microarray, primary screen, biochemical, 635/667 nm fluorescence (AID 1095); details: 635 nm fluorescence, higher = more signal;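 note: score merges 667 nm feature fluorescence with signal to noise over triplicate slides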
[9] = biological target: Neurogenic locus notch homolog protein 3 (Homo sapiens) (UniProt Q9UM47); test: NOTCH3 binders on small-molecule microarray, primary screen, biochemical, 635/667 nm fluorescence (AID 1096); details: NOTCH3 binding, 635 nm fluorescence, higher = more signal
Sequence of Neurogenic locus notch homolog protein 3 (Homo sapiens) (Q9UM47 whole entry, looked up): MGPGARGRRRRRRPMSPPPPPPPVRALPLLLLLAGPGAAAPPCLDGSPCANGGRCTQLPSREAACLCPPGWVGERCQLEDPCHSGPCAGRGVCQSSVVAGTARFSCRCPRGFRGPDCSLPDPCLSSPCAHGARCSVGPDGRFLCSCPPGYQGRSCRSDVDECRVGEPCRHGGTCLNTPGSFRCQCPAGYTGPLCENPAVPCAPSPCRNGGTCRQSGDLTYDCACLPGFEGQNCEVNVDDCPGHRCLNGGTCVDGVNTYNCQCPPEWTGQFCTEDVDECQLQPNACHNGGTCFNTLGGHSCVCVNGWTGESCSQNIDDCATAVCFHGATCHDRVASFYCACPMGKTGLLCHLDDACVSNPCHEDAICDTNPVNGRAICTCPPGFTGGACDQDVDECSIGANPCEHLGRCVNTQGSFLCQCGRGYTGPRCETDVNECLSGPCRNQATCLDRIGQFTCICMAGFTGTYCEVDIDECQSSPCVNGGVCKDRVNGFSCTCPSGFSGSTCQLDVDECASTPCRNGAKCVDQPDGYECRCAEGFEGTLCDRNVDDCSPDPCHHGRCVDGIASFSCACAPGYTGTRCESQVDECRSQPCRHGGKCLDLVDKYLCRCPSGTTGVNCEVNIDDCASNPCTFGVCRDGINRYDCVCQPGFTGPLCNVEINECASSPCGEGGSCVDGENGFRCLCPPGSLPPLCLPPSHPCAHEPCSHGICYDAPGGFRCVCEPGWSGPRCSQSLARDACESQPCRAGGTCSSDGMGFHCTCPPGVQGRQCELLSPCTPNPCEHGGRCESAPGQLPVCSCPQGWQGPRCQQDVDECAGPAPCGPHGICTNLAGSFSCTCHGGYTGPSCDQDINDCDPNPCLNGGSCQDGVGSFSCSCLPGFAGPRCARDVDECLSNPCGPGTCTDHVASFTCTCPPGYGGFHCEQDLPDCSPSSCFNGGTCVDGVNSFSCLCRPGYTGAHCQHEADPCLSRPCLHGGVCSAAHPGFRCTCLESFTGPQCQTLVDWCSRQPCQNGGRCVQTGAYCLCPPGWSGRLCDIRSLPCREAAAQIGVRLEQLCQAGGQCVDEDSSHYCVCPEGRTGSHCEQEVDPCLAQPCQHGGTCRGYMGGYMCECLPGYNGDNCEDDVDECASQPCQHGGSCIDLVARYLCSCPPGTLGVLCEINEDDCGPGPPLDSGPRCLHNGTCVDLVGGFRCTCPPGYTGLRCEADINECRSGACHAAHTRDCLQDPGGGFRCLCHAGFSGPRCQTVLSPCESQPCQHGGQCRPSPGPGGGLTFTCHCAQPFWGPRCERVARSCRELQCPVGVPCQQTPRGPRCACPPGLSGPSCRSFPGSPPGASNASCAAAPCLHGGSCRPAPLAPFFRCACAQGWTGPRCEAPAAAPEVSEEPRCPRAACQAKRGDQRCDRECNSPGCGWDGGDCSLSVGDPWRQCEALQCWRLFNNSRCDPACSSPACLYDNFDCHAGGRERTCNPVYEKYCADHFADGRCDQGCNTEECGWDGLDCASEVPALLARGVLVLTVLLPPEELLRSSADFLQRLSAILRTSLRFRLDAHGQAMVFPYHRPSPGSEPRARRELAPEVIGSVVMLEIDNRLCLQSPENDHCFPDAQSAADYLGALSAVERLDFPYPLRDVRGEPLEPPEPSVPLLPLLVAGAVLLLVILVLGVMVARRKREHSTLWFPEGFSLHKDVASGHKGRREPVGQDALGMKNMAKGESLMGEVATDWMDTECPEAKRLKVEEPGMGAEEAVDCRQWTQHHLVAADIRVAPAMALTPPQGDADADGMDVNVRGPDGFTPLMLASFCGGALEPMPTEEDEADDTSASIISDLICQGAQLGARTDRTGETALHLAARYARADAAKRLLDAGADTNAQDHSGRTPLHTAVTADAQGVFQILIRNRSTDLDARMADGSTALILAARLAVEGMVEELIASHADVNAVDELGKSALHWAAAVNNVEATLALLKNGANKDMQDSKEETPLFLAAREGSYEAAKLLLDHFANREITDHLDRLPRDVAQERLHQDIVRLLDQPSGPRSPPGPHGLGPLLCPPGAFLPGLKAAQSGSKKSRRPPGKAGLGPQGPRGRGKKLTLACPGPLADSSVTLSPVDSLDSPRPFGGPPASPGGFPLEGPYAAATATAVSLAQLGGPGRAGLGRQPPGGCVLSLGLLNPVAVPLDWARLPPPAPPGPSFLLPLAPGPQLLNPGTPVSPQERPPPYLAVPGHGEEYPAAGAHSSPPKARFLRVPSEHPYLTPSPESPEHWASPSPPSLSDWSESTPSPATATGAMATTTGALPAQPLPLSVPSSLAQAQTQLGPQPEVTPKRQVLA

[10] = small-molecule microarray binders of probe aEGFR, primary screen, biochemical, biotinylated probe, 635/667 nm fluorescence (AID 1097); details: higher = more signal;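 note: probe is a biotinylated anti-EGFR antibody binding compounds printed on slides; score combines fluorescence near 667 nm and signal to noise of each spot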
[11] = system: Plasmodium falciparum Sir2 (PF13_0152, Sir2A); test: pfSir2 binders on small-molecule microarrays, primary screen, biochemical, small-molecule microarray, 635 nm fluorescence (AID 1098); details: small-molecule microarray binding, fluorescence 635 nm; higher = more signal;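 note: score merges spot fluorescence intensity with its signal-to-noise ratio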
[12] = small-molecule microarray binders of probe aDKK1, primary screen, biochemical, biotinylated probe, 635/667 nm fluorescence (AID 1099); details: higher = more signal;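 note: score merges 667nm spot fluorescence with signal to noise across triplicate slides; reference of the scale not given here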
[13] = small-molecule microarray binders of probe aCHRDL2, primary screen, biochemical, biotinylated probe, 635/667 nm fluorescence (AID 1100); details: higher = more signal
[14] = splicing luciferase reporter signal modulators, primary screen, spliceosome inhibition project, cell-based, HEK293, splice +/- reporter (AID 1101); details: luminescence, 24 h, higher = more signal, called active from +8 up or from −8 down;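 note: HEK293 cells carrying a splicing-competent luciferase reporter gene; test concentration not given here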
[15] = biological target: Fibroblast growth factor 10 (Homo sapiens) (UniProt O15520); test: FGF10 binders on small-molecule microarrays, primary screen, biochemical, small-molecule microarray, 635 nm fluorescence (AID 1102); details: FGF10 binding, fluorescence 635 nm, higher = more signal
Sequence of Fibroblast growth factor 10 (Homo sapiens) (O15520 whole entry, looked up): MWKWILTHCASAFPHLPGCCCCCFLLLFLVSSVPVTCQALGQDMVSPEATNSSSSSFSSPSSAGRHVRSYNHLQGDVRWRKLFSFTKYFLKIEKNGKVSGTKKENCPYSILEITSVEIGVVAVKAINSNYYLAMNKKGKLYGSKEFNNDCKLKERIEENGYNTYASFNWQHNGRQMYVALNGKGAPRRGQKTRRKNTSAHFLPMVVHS

[16] = system: glycogen synthase kinase-3 (GSK3A per assay name; protocol says GSK3B); test: GSK3 binders on small-molecule microarrays, primary screen, biochemical, small-molecule microarray, 635 nm fluorescence, GSK3A (AID 1103); details: small-molecule microarray binding, fluorescence 635 nm; higher = more signal; note: the record names both GSK3A and GSK3B
[17] = biological target: Epidermal growth factor receptor (Homo sapiens) (UniProt P00533); test: EGFR binders on small-molecule microarrays, primary screen, biochemical, small-molecule microarray, 635 nm fluorescence (AID 1104); details: EGFR binding, higher = more signal;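 note: score merges 667 nm emission intensity with spot signal to noise over triplicate slides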
Sequence of Epidermal growth factor receptor (Homo sapiens) (P00533 whole entry, looked up): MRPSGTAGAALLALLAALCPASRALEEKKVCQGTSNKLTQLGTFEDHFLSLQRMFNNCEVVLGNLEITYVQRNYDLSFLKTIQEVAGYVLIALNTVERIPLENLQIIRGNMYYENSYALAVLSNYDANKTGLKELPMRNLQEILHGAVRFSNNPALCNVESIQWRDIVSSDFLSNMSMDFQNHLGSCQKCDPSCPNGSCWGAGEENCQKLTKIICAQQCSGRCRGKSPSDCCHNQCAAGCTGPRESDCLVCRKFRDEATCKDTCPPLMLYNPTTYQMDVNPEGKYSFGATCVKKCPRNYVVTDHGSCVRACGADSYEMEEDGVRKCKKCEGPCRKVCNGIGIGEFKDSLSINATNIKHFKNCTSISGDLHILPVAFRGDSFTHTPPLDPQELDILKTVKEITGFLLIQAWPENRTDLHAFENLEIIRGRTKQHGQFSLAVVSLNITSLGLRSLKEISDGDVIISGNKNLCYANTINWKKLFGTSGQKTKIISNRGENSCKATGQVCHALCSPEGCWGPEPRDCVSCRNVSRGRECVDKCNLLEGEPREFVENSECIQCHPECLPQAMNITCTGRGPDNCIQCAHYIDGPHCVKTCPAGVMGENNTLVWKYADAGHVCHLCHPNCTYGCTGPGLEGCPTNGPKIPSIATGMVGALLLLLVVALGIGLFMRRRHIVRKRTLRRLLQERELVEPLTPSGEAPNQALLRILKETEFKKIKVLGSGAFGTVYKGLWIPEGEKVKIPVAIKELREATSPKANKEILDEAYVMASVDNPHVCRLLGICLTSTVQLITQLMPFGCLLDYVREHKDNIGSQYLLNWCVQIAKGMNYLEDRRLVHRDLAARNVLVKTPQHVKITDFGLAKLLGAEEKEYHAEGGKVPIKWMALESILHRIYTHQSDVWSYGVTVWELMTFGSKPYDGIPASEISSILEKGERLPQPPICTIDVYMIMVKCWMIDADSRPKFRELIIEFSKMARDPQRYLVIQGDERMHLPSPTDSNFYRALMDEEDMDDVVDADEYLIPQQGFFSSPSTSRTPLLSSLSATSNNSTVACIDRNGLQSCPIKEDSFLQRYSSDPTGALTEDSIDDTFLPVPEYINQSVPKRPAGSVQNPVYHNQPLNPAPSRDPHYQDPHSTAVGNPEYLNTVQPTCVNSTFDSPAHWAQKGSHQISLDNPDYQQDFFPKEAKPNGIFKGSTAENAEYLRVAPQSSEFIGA

[18] = biological target: Follistatin-related protein 3 (Homo sapiens) (UniProt O95633); test: FSTL3 binders on small-molecule microarrays, primary screen, biochemical, small-molecule microarray, 635 nm fluorescence (AID 1105); details: FSTL3 binding, higher = more signal;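 note: score merges emission near 667 nm and signal to noise per printed spot across three slides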
Sequence of Follistatin-related protein 3 (Homo sapiens) (O95633 whole entry, looked up): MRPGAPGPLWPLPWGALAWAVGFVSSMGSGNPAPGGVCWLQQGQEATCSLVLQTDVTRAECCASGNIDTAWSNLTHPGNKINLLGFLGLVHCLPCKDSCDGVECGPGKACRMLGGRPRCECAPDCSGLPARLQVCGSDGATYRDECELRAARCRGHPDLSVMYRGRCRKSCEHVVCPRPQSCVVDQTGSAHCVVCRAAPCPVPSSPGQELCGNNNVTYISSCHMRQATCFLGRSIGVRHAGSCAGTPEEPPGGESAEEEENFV

[19] = biological target: Dickkopf-related protein 1 (Homo sapiens) (UniProt O94907); test: DKK1 binders on small-molecule microarrays, primary screen, biochemical, small-molecule microarray, 635 nm fluorescence scan (AID 1106); details: DKK1 binding, higher = more signal;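 note: score merges emission near 667 nm with signal to noise over three replicate slides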
Sequence of Dickkopf-related protein 1 (Homo sapiens) (O94907 whole entry, looked up): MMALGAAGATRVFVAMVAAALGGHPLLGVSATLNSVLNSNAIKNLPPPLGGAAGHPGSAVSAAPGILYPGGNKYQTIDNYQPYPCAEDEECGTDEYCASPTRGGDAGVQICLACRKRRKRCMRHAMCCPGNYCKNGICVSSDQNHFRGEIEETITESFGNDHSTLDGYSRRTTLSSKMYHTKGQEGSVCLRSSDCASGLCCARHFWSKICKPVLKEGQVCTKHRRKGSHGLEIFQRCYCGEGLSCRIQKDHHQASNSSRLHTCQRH

[20] = system: Inhibin beta A chain (activin A); test: INHBA (activin A) binders on microarrays, primary screen, biochemical, small-molecule microarray, 635 nm fluorescence scan (AID 1107); details: small-molecule microarray binding, higher = more signal;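 note: mouse activin A protein probed at 4.33 µg/mL on printed slides; score merges bound-protein fluorescence near 667 nm with spot signal-to-noise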

Structure (SMILES) | composite z-score [1] | z-score [2] | z-score [3] | z-score [4] | composite z-score [5] | z-score [6] | composite z-score [7] | composite z-score [8] | composite z-score [9] | composite z-score [10] | composite z-score [11] | composite z-score [12] | composite z-score [13] | z-score [14] | composite z-score [15] | composite z-score [16] | composite z-score [17] | composite z-score [18] | composite z-score [19] | composite z-score [20]
CN1C=C(C(=O)OCCS(C)(=O)=O)C(C(=O)OCCS(C)(=O)=O)=CC(CCCO)=CC1c1ccc(CN2CCCC2)cc1 (stereo not given) | 1.48 | 0.897 (inactive) | -6.78 (inactive) | -0.781 (inactive) | 3.06 | 0.0324 (inactive) | 0.383 | 0.845 | 0.984 | 0.273 | 0.867 | 0.633 | 0.539 | -0.0863 (inactive) | 1.27 | 1.3 | 0.566 | 1.32 | 0.602 | 0.969
C=CCNC(=O)[C@@H]1[C@H]2C(=O)O[C@H](c3ccccc3)[C@H](c3ccccc3)N2[C@H](c2ccc(O)cc2)[C@@]12C(=O)Nc1ccc(C#CC3(O)CCCCCC3)cc12 | 0.994 | 0.154 (inactive) | 0.0674 (inactive) | 0.0489 (inactive) | 1.57 | -0.447 (inactive) | -0.113 | 0.553 | -0.0051 | -0.013 | 1.1 | -0.0065 | -0.0122 | 0.405 (inactive) | 0.746 | -0.206 | 0.348 | 0.196 | 0.446 | -0.195
CCCC[C@H]1OB(O)C[C@H]2C1=C(C)C[C@H]1C(=O)C=CC(=O)[C@H]12 | 1.24 | 0.111 (inactive) | -15.4 (active) | -0.0407 (inactive) | 1.01 | -0.0396 (inactive) | -0.0916 | 0.782 | 1.04 | -0.071 | 0.559 | -0.257 | -0.722 | 1.04 (inactive) | 0.845 | 0.827 | 0.475 | 0.799 | 0.664 | 0.852
C=CCC(OC(C)=O)[C@@H]1[C@@H](N(Cc2ccc(-c3ccccc3)cc2)C(=O)c2ccc(C)cc2)c2cc(OCCCO)ccc2N1C(=O)c1ccc2ccccc2c1 (stereo not given in full) | 0.0718 | -2.33 (inactive) | -0.326 (inactive) | -0.693 (inactive) | 0.327 | 1.34 (inactive) | -0.173 | 0.166 | 0.305 | -0.139 | -0.376 | -0.165 | -0.093 | -1.36 (inactive) | 0.265 | -0.549 | -0.0575 | 0.168 | -0.134 | 0.944
COCCOC(=O)N1C(=O)[C@@]2(c3cc(C#CCC(C(=O)OC)C(=O)OC)ccc31)[C@H](c1ccc(OCCO)cc1)N1[C@H](c3ccccc3)[C@H](c3ccccc3)OC(=O)[C@H]1[C@@H]2C(=O)N1CCCCCCC1 | 1.56 | 1.9 (inactive) | 0.911 (inactive) | 3.67 (inactive) | 3.6 | 1.43 (inactive) | 1.68 | 1.43 | 1.06 | 1.03 | 1.27 | 2.5 | 1.21 | -0.915 (inactive) | 0.778 | 1.34 | 1.32 | 1.66 | 1.04 | 1.93
COCCOC(=O)N1C(=O)[C@@]2(c3cc(C#Cc4ccc(OC)cc4)ccc31)[C@H](C(=O)Nc1nc3ccccc3s1)[C@H]1C(=O)O[C@H](c3ccccc3)[C@H](c3ccccc3)N1[C@@H]2c1ccccc1OCCO | 1.58 | 0.455 (inactive) | 0.318 (inactive) | 1.62 (inactive) | 1.55 | 1.86 (inactive) | -0.179 | 1.06 | 1.13 | -0.0531 | 0.655 | -0.0582 | -0.149 | -2.03 (inactive) | 0.517 | 0.731 | 0.29 | 0.909 | 0.534 | 0.629
COc1ccc([Si](C)(C)[C@H]2[C@H](CCn3cc([C@H](O)c4ccccc4)nn3)O[C@@]3(C(=O)N(c4ccccc4)c4ccccc43)[C@@H]2C)cc1 | 1.56 | 1.02 (inactive) | 1.11 (inactive) | 1.88 (inactive) | 0.147 | 1.58 (inactive) | -0.166 | 1.1 | 0.802 | -0.187 | 0.459 | -0.125 | 0.0759 | -0.299 (inactive) | 0.355 | -0.44 | -0.166 | 0.34 | -0.0331 | -0.168
CCCCNC(=O)c1ccc(C#C[Si](C)(C)C)c(OC(C)=O)c1 | 0.305 | 0.453 (inactive) | -2.02 (inactive) | -0.973 (inactive) | -0.092 | 1.54 (inactive) | -0.0926 | 0.309 | -0.174 | -0.096 | -0.0653 | -0.31 | -0.509 | -0.176 (inactive) | 0.458 | 0.419 | 0.315 | 0.384 | 0.374 | 0.58
C=CCC(OC(C)=O)[C@@H]1[C@@H](N(Cc2cc3ccccc3o2)C(=O)c2ccc(-c3ccccc3)cc2)c2cc(OCCCO)ccc2N1C(=O)c1ccc2ccccc2n1 (stereo not given in full) | -0.766 | 0.806 (inactive) | 0.0887 (inactive) | 1.16 (inactive) | 0.607 | 0.859 (inactive) | -0.072 | 0.0917 | -0.781 | -0.0151 | -0.148 | 0.0919 | 0.51 | -0.0569 (inactive) | -0.0302 | -1.24 | -0.0803 | -0.205 | 0.157 | 1.33
COCC(=C=CC[C@@H](O)c1ccc(OCCO)cc1)C[C@@H](O)COCc1ccccc1 | 1.55 | -1.31 (inactive) | -0.979 (inactive) | -0.474 (inactive) | 3.16 | 1.55 (inactive) | 0.0282 | 1.43 | 0.964 | 0.049 | 0.804 | -0.0148 | 0.548 | -1.83 (inactive) | 1.52 | 0.611 | 0.158 | 0.939 | -0.0983 | 1.42
